Holding throughout (assay): log2 fold change, soluble protein after heating vs DMSO (PISA); higher = thermal stabilisation; K562 cells, 10 uM, 30 min; active = over 0.2 and 3.5 SD of the protein, either way, in both replicates (recomputed)
Compound in assay [1]: CC[C@@H]1C(=O)N(C)c2cnc(Nc3ccc(C(=O)NC4CCN(C)CC4)cc3OC)nc2N1C1CCCC1
The method, boiled down: (§1)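 Quantification of soluble protein used TMTpro 16plex LC-MS/MS, with channel sums equalised. Samples were the supernatant after 21,000xg for 90 min of pooled aliquots from K562 cells (2×10^6 cells/mL) treated with 10 μM compound for 30 min, heated for 3 min over 48°C-58°C, and extracted in PBS with 0.5% NP-40 at 4°C. Values, from duplicates, describe thermal stability against control samples on a log2 fold-change scale.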

Compound in the next assay: CC[C@@H]1C(=O)N(C)c2cnc(Nc3ccc(C(=O)N[C@H]4CC[C@H](N5CCN(CC6CC6)CC5)CC4)cc3OC)nc2N1C(C)C [volasertib]
In a few lines: as §1

Compound in assay [2]: CC[C@H](C)N1C=C(C2=C(C=C(C=C21)C3=CN=C(C=C3)N4CCNCC4)C(=O)NCC5=C(C=C(NC5=O)C)C)C
The method, boiled down: as §1

Compound in a further assay: CC[C@H](C)[C@@H](C(=O)N[C@@H]([C@@H](C)O)C(=O)N[C@@H](CC(C)C)C(=O)[C@]1(CO1)C)NC(=O)[C@H]([C@@H](C)CC)N(C)C(=O)C [epoxomicin]
In a few lines:
as §1

Compound in assay [3]: CCn1c(C(=O)N(C2CC2)C2CC2)cc2c3c(ncn3C)c(Nc3cc(C)n(C)n3)nc21
In a few lines:
as §1

Compound in assay [4]: CCn1cc(-c2ccnc3[nH]c(-c4cccc(CN(C)C)c4)cc23)c(-c2ccc(NC(=O)N(C)C)cc2)n1
The method, boiled down: as §1

Compound in assay [5]: CN(C)CC(=O)Nc1ccc2[nH]c(=O)c3ccccc3c2c1
The method, boiled down: as §1

Compound in a further assay: CN(CCOC1=CC=C(C=C1)C[C@H]2C(=O)NC(=O)S2)C3=CC=CC=N3 (racemic) [rosiglitazone]
The method, boiled down: as §1

Compound in assay [6]: CN1C2=C(C3=C1C(=O)N(N=C3)CC4=CC(=CC=C4)N)SC(=C2)S(=O)C
The method, boiled down:
as §1

Compound in assay [7]: CN1CCC(CNc2ccc3ncc(-c4cccc(OC(F)(F)F)c4)n3n2)CC1
The method, boiled down:
as §1

Compound in the next assay: CN1CCN(CCOc2cc(OC3CCOCC3)c3c(Nc4c(Cl)ccc5c4OCO5)ncnc3c2)CC1 [saracatinib]
The method, boiled down:
as §1

Compound in another assay: CN1CCN(c2nc(C3=C(c4c[nH]c5ccccc45)C(=O)NC3=O)c3ccccc3n2)CC1 [sotrastaurin]
The method, boiled down:
as §1

Compound in a further assay: CN1CC[C@H](c2c(O)cc(O)c3c(=O)cc(-c4ccccc4Cl)oc23)[C@H](O)C1 [alvocidib]
The method, boiled down: as §1

Compound in a further assay: CN1CCc2c(c3ccccc3n2Cc2ccc(C(=O)NO)cc2)C1 [Tubastatin A]
In a few lines:
as §1

Compound in assay [8]: CNC(=O)C1=CC=CC=C1NC2=NC(=NC=C2Cl)NC3=C(C=C(C=C3)N4CCOCC4)OC
In a few lines: as §1

Compound in another assay: CNC(=O)c1ccc(Nc2ncc(C(F)(F)F)c(NCc3nccnc3N(C)S(C)(=O)=O)n2)cc1 [defactinib]
The method, boiled down:
as §1

Compound in the next assay: CNCc1ccc(-c2[nH]c3cc(F)cc4c3c2CCNC4=O)cc1 [rucaparib]
The method, boiled down: as §1

Compound in assay [9]: CNc1nc(-c2ccc3c(N)n[nH]c3c2)cc(N2C[C@@H](C(=O)NC3CCCCC3)CC[C@H]2C)n1
The method, boiled down:
as §1

Compound in another assay: COC(=O)N[C@@H](C)CNc1nccc(-c2cn(C(C)C)nc2-c2cc(Cl)cc(NS(C)(=O)=O)c2F)n1 [encorafenib]
In a few lines: as §1

Compound in assay [10]: COC(=O)[C@H](CCSC)NC(=O)C1=C(C=C(C=C1)NC[C@H](CS)N)C2=CC=CC=C2
The method, boiled down:
as §1

Targets with a hit are over-represented here; the source holds about 7,900 in all. About 0.6% of all pairs of compound and target were hits. Values without a mark were called inactive.

UniProt Q8N4A0, sequence (Q8N4A0 whole entry, looked up): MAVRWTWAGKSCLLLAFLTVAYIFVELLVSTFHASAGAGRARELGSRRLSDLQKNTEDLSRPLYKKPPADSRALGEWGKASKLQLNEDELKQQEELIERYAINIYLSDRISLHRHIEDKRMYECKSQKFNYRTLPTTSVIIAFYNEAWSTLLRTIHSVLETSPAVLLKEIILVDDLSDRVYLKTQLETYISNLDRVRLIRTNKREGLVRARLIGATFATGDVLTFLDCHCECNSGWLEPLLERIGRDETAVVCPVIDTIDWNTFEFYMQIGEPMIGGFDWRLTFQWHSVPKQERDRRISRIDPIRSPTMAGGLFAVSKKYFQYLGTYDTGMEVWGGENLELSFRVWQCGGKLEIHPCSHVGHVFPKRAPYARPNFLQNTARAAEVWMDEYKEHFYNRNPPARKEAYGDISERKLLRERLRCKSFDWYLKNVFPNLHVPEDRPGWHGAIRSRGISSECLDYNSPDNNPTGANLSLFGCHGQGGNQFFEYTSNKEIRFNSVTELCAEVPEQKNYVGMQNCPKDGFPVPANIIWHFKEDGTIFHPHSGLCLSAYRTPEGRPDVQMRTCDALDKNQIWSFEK
UniProt Q8N9F7, sequence (Q8N9F7 whole entry, looked up): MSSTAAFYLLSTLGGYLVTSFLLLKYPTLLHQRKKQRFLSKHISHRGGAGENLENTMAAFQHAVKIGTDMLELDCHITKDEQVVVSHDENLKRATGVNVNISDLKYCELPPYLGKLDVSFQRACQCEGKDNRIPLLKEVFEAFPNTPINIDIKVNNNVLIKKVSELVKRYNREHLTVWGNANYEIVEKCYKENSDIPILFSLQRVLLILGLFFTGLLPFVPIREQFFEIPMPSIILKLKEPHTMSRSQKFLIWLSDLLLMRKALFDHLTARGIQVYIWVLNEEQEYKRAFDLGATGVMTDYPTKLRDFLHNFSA
UniProt P39748, sequence (P39748 whole entry, looked up): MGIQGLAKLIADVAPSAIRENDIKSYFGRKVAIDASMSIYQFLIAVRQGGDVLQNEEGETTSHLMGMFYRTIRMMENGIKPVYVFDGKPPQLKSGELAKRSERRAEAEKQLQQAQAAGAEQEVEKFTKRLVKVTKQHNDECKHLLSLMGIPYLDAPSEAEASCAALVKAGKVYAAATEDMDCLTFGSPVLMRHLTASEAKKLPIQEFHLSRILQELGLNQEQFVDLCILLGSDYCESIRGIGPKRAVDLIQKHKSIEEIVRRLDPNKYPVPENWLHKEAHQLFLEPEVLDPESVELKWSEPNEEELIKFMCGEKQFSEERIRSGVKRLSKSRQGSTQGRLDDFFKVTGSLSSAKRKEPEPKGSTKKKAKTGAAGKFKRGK
UniProt P49356, sequence (P49356 whole entry, looked up): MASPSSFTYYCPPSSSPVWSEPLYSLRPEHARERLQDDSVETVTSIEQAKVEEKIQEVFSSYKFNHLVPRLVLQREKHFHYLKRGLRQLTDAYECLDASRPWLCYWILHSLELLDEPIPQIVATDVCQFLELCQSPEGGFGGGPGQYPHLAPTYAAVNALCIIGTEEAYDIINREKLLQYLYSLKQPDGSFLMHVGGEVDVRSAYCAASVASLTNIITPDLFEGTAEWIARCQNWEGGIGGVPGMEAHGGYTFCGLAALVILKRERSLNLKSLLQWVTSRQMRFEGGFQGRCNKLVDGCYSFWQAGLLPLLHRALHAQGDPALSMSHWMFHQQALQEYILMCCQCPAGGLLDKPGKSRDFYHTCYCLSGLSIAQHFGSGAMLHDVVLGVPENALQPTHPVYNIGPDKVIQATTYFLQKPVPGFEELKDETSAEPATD
UniProt P30519, sequence (P30519 whole entry, looked up): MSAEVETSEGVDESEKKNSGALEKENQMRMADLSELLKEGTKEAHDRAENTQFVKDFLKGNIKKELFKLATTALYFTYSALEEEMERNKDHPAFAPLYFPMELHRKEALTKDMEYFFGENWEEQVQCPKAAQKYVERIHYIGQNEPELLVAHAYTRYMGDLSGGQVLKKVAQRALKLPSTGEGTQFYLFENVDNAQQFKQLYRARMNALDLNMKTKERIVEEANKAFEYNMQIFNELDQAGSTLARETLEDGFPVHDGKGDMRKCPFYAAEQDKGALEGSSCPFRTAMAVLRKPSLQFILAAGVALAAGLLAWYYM
UniProt P69905, sequence (P69905 whole entry, looked up): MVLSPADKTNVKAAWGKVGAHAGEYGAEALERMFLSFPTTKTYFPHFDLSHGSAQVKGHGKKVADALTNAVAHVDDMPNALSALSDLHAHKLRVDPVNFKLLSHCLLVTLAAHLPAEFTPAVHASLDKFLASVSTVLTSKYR

FEN1 (UniProt P39748): the log2 fold change is -0.073 in assay [1]; -0.037 in the assay with volasertib; 0.086 in assay [2]; 0.109 with epoxomicin; -0.13 in assay [3]; -0.174 in [4]. Also, the log2 fold change in [5] is 0.155; with rosiglitazone, 0.17; in [6], -0.057; in assay [7] it was -0.283; with saracatinib, -0.087; with sotrastaurin, -0.028. In addition, the log2 fold change is -0.099 with alvocidib; 0.116 with Tubastatin A; -0.092 in assay [8]; -0.139 in the assay with defactinib; -0.128 with rucaparib; 0.183 in [9]. The figures for the log2 fold change (in the assay with encorafenib; in assay [10]) were 0.054 and -0.087, respectively.

With HMOX2 (UniProt P30519), the log2 fold change in assay [1] is -0.015; with volasertib it was -0.251 (active); in assay [2], 0.074; with epoxomicin, 0.009; in assay [3], -0.054; in assay [4] it was -0.069. Moreover, the log2 fold change in [5] was 0.008; in the assay with rosiglitazone, 0.012; in assay [6], 0.011; in assay [7], 0.054; in the assay with saracatinib, -0.071; in the assay with sotrastaurin, -0.04. Also, the log2 fold change with alvocidib was -0.06; in the assay with Tubastatin A, 0.004; in assay [8] it was 0.03; with defactinib it was -0.049; with rucaparib, 0.036; in [9], 0.15. The log2 fold change was 0.081 with encorafenib and -0.038 in assay [10].

With HBA1 (UniProt P69905), the log2 fold change in [1] was 0.049; with volasertib, -0.059; in assay [2] it was -0.038; in the assay with epoxomicin, 0.316; in assay [3], 0.078; in assay [4], -0.076. The log2 fold change in assay [5] is 0.012; with rosiglitazone it was 0.022; in assay [6], -0.044; in assay [7], 0.153; with saracatinib it was -0.017; with sotrastaurin, 0.036. The log2 fold change with alvocidib was -0.02; in the assay with Tubastatin A, 0.035; in assay [8] it was -0.01; in the assay with defactinib, -0.014; with rucaparib it was -0.036; in assay [9], 0.011. The values for the log2 fold change (in the assay with encorafenib; in assay [10]) were -0.043 and -0.034, respectively.

In the case of GALNT4 (UniProt Q8N4A0), the log2 fold change was -0.062 in [1]; -0.334 (active) with volasertib; -0.032 in assay [2]; -0.041 in the assay with epoxomicin; -0.032 in assay [3]; -0.031 in assay [4]. The log2 fold change in assay [5] is 0.007; with rosiglitazone it was 0.051; in assay [6], -0.007; in assay [7], -0.367 (active); in the assay with saracatinib it was -0.088; with sotrastaurin, -0.029. The log2 fold change was -0.033 with alvocidib; 0.046 in the assay with Tubastatin A; -0.063 in assay [8]; 0.016 with defactinib; -0.079 with rucaparib; -0.138 in [9]. Also, the figures for the log2 fold change (with encorafenib; in assay [10]) were 0.04 and -0.013, respectively.

As to GDPD1 (UniProt Q8N9F7), the log2 fold change in [1] is 0.069; in the assay with volasertib, 0.049; in [2], -0.019; with epoxomicin, 0.017; in assay [3] it was -0.015; in assay [4], -0.188. Further, the log2 fold change in assay [5] is 0.004; with rosiglitazone, 0.083; in [6] it was -0.132; in assay [7], 0.092; in the assay with saracatinib it was 0.505 (active); with sotrastaurin it was 0.21. The log2 fold change with alvocidib is -0.058; in the assay with Tubastatin A, 0.019; in [8] it was -0.017; with defactinib it was -0.087; with rucaparib, -0.07; in [9], 0.042. Also, the results for the log2 fold change (with encorafenib; in assay [10]) were -0.051 and -0.041, respectively.

As to FNTB (UniProt P49356), the log2 fold change is 0.948 (active) in assay [1]; 0.707 (active) in the assay with volasertib; 0.01 in [2]; 0.044 with epoxomicin; -0.006 in assay [3]; -0.212 in assay [4]. In addition, the log2 fold change is 0.02 in assay [5]; 0.062 in the assay with rosiglitazone; -0.055 in assay [6]; -0.088 in assay [7]; 0.046 with saracatinib; 0.346 with sotrastaurin. Further, the log2 fold change was -0.113 with alvocidib; 0.017 with Tubastatin A; -0.036 in [8]; 0.095 in the assay with defactinib; 0.02 in the assay with rucaparib; -0.007 in assay [9]. The log2 fold change in the assay with encorafenib is -0.016; in assay [10], 0.974 (active).

Source of the values: the supplement of paper PMC10849652.
